Only some compounds are listed: those with a hit (about 2.5% of all), similar ones and a draw of the others.
aDG glyco act – activators of alpha-DG glycosylation, primary screen, uHTS, Pro5-aDG cells, AlphaScreen. alpha-DG glycosylation AlphaScreen (IIH6); 0% Pro5, 100% B10-LARGE cell signal. activation, % at 10 µM. actives 0.22% (n = 360,000). AID 624168, 2012;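 active = activation of at least 8% versus controls, or a plate z-score of at least 8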;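 note: Pro5 are CHO cells carrying HIG-tagged alpha-DG that lacks glycosylation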
GC-A act – GC-A stimulated cGMP production enhancers – HEK293 GC-A cells, cGMP TR-FRET, EC30 ANP, primary screen; Atrial natriuretic peptide receptor 1 (Homo sapiens), P16066; 0% at EC30 ANP, 100% saturating ANP; activation, % at 10 µM; actives 0.14% (n = 370,000); in the data active = activation above about 40%
Target sequence (P16066 whole entry, looked up): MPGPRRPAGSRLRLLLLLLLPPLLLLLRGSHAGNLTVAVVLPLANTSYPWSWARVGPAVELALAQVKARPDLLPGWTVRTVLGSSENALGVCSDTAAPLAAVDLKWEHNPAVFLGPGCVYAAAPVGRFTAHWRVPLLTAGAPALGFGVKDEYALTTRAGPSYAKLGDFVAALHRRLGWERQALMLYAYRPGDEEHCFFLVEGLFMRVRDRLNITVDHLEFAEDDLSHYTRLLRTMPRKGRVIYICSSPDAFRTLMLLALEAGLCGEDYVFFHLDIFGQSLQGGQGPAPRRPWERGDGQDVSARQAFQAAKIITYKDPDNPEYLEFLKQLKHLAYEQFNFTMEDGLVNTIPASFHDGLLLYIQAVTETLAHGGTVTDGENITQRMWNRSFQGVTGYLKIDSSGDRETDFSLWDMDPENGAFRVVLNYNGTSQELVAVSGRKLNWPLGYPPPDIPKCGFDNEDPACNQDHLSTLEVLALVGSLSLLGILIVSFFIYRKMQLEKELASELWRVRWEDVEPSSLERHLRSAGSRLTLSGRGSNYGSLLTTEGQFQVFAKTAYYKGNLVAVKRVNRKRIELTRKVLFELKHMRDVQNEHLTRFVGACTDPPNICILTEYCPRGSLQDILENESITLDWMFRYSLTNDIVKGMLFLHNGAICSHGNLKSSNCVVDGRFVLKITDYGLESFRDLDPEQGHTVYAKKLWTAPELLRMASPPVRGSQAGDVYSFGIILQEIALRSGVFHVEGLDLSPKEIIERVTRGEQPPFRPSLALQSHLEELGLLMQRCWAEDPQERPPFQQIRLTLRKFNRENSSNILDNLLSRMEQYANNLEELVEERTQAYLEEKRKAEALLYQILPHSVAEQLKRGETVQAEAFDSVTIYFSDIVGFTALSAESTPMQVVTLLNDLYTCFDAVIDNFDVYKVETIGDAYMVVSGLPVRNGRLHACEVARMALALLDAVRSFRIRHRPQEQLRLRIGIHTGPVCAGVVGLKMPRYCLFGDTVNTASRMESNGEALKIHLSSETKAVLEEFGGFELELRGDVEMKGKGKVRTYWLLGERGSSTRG
HSF-1 act – HSF-1 activators, primary screen, NIH3T3-HGL cells, MG132 stress, luminescence, single point; activation, % at 9 µM; actives 1.7% (n = 300,000); NIH3T3-HGL HSF-1 luciferase reporter, 8 h; 100% = twice DMSO control signal;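 active = mean replicate activation of at least 50% with a set share of replicates each reaching 50%; inconclusive = only one of those two conditions met; inactive = mean below 50% and too few replicates reaching it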;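 note: 0% = median of the neutral control wells and 100% = twice that signal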
GC-B act – human GC-B receptor activators, primary screen, HEK293 GC-B cells, cGMP TR-FRET, EC30 CNP; Atrial natriuretic peptide receptor 2 (Homo sapiens), P20594; 0% at EC30 CNP, 100% saturating CNP; activation, % at 10 µM; actives 0.11% (n = 370,000);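 active = activation at 10 µM reaching about 35% in either raw or pattern-adjusted values, limit read from the data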
HSF1 inh – HSF1 inhibitors in luciferase reporter cells, primary screen, cell-based, NIH3T3, luminescence; actives 0.77% (n = 300,000); NIH3T3-HGL HSE-luciferase, MG132-induced, luminescence 8 h; active compounds read low; AID 2098, 2009; activity change, negative = inhibition, % at 7.5 µM (by protocol);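 active = more than half of replicate wells show activity change below -50%, luminescence cut by over half; inconclusive = some wells, but at most half, below -50%; inactive = no replicate well below -50%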;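 note: luciferase reports HSF-1 transcriptional activity via heat shock element; 0% = median of DMSO wells and -100% = zero luminescence signal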
DYRK1A inh – rat Dyrk1A kinase inhibitors, primary screen, biochemical, single point, plate reader; ADP-Glo luminescence, NFATc1 peptide; inhibition, % at 12.5 µM; Dual specificity tyrosine-phosphorylation-regulated kinase 1A (Rattus norvegicus), Q63470; AID 504441, 2011; actives 0.43% (n = 310,000); in the data active = inhibition above about 50%;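 note: plate controls were vehicle with enzyme for no effect and no enzyme for full effect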
* = called active by the depositor; ? = inconclusive; / = not tested or not shown.

SMILES	aDG glyco act	GC-A act	HSF-1 act	GC-B act	HSF1 inh	DYRK1A inh
Fc1ccc(N2CCN(C3=Nc4ccccc4Sc4ccccc43)CC2)cc1	/	-2.0	/	9.6	/	/
COc1ccc(C(=O)OCCN=C2NS(=O)(=O)c3ccccc32)cc1OC	-0.2	0.4	52.5*	-3.0	24.7	-2.2
Nc1ncnc2nc(SCCC(=O)O)[nH]c12	0.2	2.1	5.3	5.8	2.6	7.0
COc1ccc2nc(NC(=O)Nc3ccccc3OC)sc2c1	-0.1	3.6	30.7	-9.4	18.3	-5.4
Cc1cccc(OCC(=O)OC2CCN(C)CC2)c1	-0.1	2.6	-61.2	0.6	-54.7*	-5.3
CCN(Cc1ccccc1)C(=S)NC(=O)c1ccccc1Br	-0.1	2.8	-0.7	-5.2	0.7	2.0
COc1ccccc1N(Cc1ccccc1)S(=O)(=O)c1cccc(C(=O)NC2CC(C)(C)NC(C)(C)C2)c1	9.1*	-8.5	-19.2	2.2	0.4	4.1
CC(=O)NC(Nc1nc2c(s1)CCCC2)(C(F)(F)F)C(F)(F)F	0.0	4.0	26.2	0.2	5.4	3.7
Cc1cccc(-c2cccc(NC(=O)C3CCCN(C(=O)c4cccnc4)C3)c2)c1 (stereo unspecified)	0.2	2.6	66.6*	-0.8	20.8	4.5
COc1ccc(-c2csc(C(C)(O)c3ccc(F)c(F)c3)n2)cc1OC (stereo unspecified)	1.0	0.6	/	0.6	/	/
CSc1ccc(/C=N/Nc2nc(C)cc(=O)[nH]2)cc1	1.1	-8.3	4.2	-11.3	3.5	14.5
CCn1c(SCC(=O)N/N=C/c2cccs2)nc2ccccc21	-0.4	-4.8	26.0	-2.6	7.7	7.0
O=C(Nc1ccc(OC(F)F)c(Cl)c1)c1ccccn1	0.3	1.8	70.3*	2.0	23.8	-5.2
O=C(C1CCCN1S(=O)(=O)c1cccc2nsnc12)N1CCCCC1 (stereo unspecified)	0.3	2.0	1.4	10.8	2.9	-2.2
CCCCOc1cccc(C2C(C(=O)c3cccs3)=C(O)C(=O)N2Cc2cccnc2)c1 (stereo unspecified)	0.2	2.9	-73.4	1.4	-64.4*	-2.3
O=C(NC1CCCCCC1)C1CCC(CNS(=O)(=O)c2ccc(Br)s2)CC1 (stereo unspecified)	0.4	6.4	-53.3	1.9	-40.6	-6.4
Cc1ccc(/C=C2/NC(=O)N(Cc3ccc(Br)cc3)C2=O)o1	-0.2	2.8	59.0*	48.8*	33.2	-0.1
COc1cc(/C=C(\C#N)c2ccccn2)ccc1OCc1ccc(Cl)cc1	-0.6	-11.8	67.5*	-1.9	18.1	-0.3
COc1cc(CNc2ccc3[nH]c(=O)[nH]c3c2)ccc1OCc1ccccc1F	0.0	-2.4	22.4	43.0*	18.4	-0.9
CCOc1ccc(N=Nc2c(N)[nH][nH]c2=O)cc1	-0.1	-8.3	-83.0	-9.8	-77.9*	-2.1
CCOC(=O)Cc1cc(=O)n2[nH]c(C)c(-c3ccccc3)c2n1	-0.1	36.2	1.8	43.2*	-9.0	28.0
Cc1ccc(CCNC(=O)C2CCN(S(=O)(=O)c3ccc4c(c3)NC(=O)CO4)CC2)cc1	0.9	0.2	68.4*	-2.1	34.7	-0.9
O=C(COc1ccccc1)NNC(=O)c1cccs1	0.1	1.4	11.0	-5.7	0.6	4.6
CCCNC(=O)COC(=O)c1ccccc1OCC(=O)Nc1ccc(Br)cc1	0.1	6.9	-2.3	7.7	5.1	7.8
CSc1ncc(C(=O)Nc2cccnc2)c(C(F)(F)F)n1	0.0	3.7	-83.7	4.2	-79.1*	-2.3
SMILES	aDG glyco act	GC-A act	HSF-1 act	GC-B act	HSF1 inh	DYRK1A inh
CCCCc1n[nH]c2c1/C(=N/O)CC(C)(C)C2	0.1	-3.1	-21.3	3.1	3.5	2.5
CCOc1ccc(NS(=O)(=O)c2cc(OCC(N)=O)c(C)cc2Cl)cc1	-0.2	-3.5	-10.5	0.7	0.5	-4.7
Cc1ccc(S(=O)(=O)N2CCN(C(=O)c3n[nH]c(=O)c4ccccc34)CC2)cc1	0.0	-2.3	-6.8	-4.3	-0.3	2.2
CC(=O)N1CCN(CC(=O)Nc2c(Cl)ccc(C)c2Cl)CC1	0.2	4.4	-1.8	-2.8	-6.9	2.8
CSc1ncccc1C(=O)OCC(=O)c1ccccc1	0.0	5.5	11.8	-2.7	17.0	2.0
COP(=O)(OC)c1nc(-c2cccc3ccccc23)oc1NCc1ccccc1	-0.1	2.4	87.4*	-2.7	25.5	-4.8
O=c1c(=Nc2ccccc2O)c(=O)c2ccccc12	0.1	-1.9	55.1*	-7.3	20.0	0.7
CCOc1cccc(C2C(C(=O)c3cccs3)=C(O)C(=O)N2Cc2cccnc2)c1 (stereo unspecified)	0.6	2.6	3.9	4.2	3.7	-1.1
O=[N+]([O-])c1ccc(NC(=S)N2CCN(S(=O)(=O)c3ccccc3)CC2)cc1	-0.2	-7.5	/	-3.6	/	-3.2
CC12CCC(=O)N1C(C(=O)Nc1nc3ccc(S(C)(=O)=O)cc3s1)CS2 (stereo unspecified)	-0.1	-0.5	-2.9	-4.6	-6.5	12.5
Cc1cc(N)n(-c2nc3ccccc3s2)n1	0.0	-0.8	-24.6	-1.0	?	-5.7
COc1ccccc1CNC(=O)CSc1ccc(-c2ccccn2)nn1	0.0	-3.6	2.6	-3.8	0.4	4.4
CCOC(=O)C1CCN(C(=O)c2ccc3c(SCC(=O)O)c4c(nc3c2)CCCC4)CC1	-0.1	2.4	-11.0	2.1	-4.6	-4.4
CC(=O)Nc1ccc(/C=N/Nc2nc3ccccc3s2)cc1	-0.1	-10.7	67.6*	-13.5	47.1	-6.1
COc1cccc(-c2nc(=S)c3c(n2Cc2ccco2)CCCC3)c1	-0.1	13.8	124.3*	20.5	114.0	0.2
CC1(C(=O)NCc2ccccc2)CN(S(C)(=O)=O)CC(=O)N1Cc1ccc2c(c1)OCO2 (stereo unspecified)	-0.2	2.7	/	6.5	/	/
O=C(CSc1ncnc2c1nnn2-c1ccc(F)cc1)NCC1CCCO1 (stereo unspecified)	-0.1	1.2	73.9*	-6.5	46.4	-2.8
CC(C)(C)OC(=O)N[C@@H](Cc1ccccc1)C(=O)NCC1CCC(C(=O)N[C@@H](CC(=O)O)C(=O)O)CC1 (stereo partly specified)	0.0	3.5	-70.6	-1.1	-63.0*	3.2
Cc1sc(NC(=O)c2ccc(F)cc2)c(CN2CCCCCC2)c1C	-0.1	2.6	56.5*	-4.4	38.5	-3.0
CN1CCN(c2ccccc2NC(=O)c2ccc3c(c2)OCCO3)CC1	0.0	-4.0	-14.9	0.3	0.8	1.2

Source: PubChem (several laboratories)
